# A number with no mark means an inactive call. Active and inactive are the calls of the source. Cut-off read from the data, not from the text of the source: active = inhibition above about 50%; inactive = the rest.
# Target: Prolyl endopeptidase-like (Mus musculus) (UniProt Q8C167)
# Experiment: mouse PREPL enzyme inhibition by screening hits – biochemical, gel-based competitive ABPP, fluorescence, HTS hits, PREPL inhibitor project (AID 624481)
# Conditions: purified mouse PREPL, at 20 µM, active compounds read high
# Prolyl endopeptidase-like (Mus musculus), sequence (Q8C167 whole entry, looked up): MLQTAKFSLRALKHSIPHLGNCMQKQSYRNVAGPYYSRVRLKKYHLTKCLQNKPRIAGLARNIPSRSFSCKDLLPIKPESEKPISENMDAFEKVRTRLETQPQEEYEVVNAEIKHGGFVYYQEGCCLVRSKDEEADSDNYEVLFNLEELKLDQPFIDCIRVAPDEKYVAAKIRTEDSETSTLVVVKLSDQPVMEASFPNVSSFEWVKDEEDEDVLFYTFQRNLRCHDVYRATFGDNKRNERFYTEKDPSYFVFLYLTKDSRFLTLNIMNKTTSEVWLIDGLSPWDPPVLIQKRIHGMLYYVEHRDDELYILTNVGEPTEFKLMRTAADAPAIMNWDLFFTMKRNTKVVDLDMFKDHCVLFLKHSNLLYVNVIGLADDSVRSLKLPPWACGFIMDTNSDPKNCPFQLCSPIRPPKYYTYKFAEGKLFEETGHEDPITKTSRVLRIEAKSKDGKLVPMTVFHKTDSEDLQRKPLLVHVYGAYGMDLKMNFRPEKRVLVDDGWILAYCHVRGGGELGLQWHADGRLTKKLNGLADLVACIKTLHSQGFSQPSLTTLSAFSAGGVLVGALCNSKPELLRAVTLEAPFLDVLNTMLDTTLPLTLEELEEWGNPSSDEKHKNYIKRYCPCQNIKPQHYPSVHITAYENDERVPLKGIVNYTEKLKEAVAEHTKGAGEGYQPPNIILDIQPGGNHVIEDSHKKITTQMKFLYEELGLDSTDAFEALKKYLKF
row,Structure (SMILES),inhibition
1,COc1ccc(C(=O)c2coc3ccc(O)c(CN4CCOCC4)c23)cc1,-78%
2,O=C(c1cc([N+](=O)[O-])ccc1Cl)N1CCN(c2ccc([N+](=O)[O-])cc2)CC1,-51%
3,CC(C)[C@@H]1CN=C(N)N1C[C@@H]1CCCN1C[C@H](C)N1C[C@@H](Cc2ccccc2)N(CCc2ccc(Cl)c(Cl)c2)C1=N,-62%
4,Nc1nn(-c2ccccc2)c(N)c1N=Nc1ccccc1,-16%
5,COc1ccc(NCc2nc3ccccc3n2CCOc2ccc(C)cc2)cc1,-75%
6,COc1ccc(C)cc1Nc1n[n+](-c2ccccc2)c(-c2ccc(OC)c(OC)c2OC)s1,-41%
7,COc1cccc2cc(C(=O)C3=C(O)C(=O)N(CCN4CCOCC4)C3c3ccc(C(C)(C)C)cc3)oc12 (centres undefined),-36%
8,Cc1ccc(-c2csc(=Nc3cccnc3)n2CCCn2ccnc2)cc1C,-52%
9,Cc1ccc(S(=O)(=O)Nc2ccc3c(c2)CC(=O)N([C@H](C)CO)C[C@H](C)[C@H](CN(C)Cc2ccc4c(c2)OCO4)O3)cc1,9%
10,CCCCCNc1nc(N2CCCC2)c2c(c1C#N)CCN(C)C2,-89%
11,CC[C@@H](C)[C@@H]1CN([C@@H](CN2CCC[C@H]2CN2C(N)=NC[C@@H]2Cc2ccccc2)C(C)C)C(=N)N1CCCC1CCCC1,-104%
12,CCOc1ccc(Nc2c3ccccc3nc3ccccc23)cc1,-58%
13,C#CCOCCOCCOCCNc1nc(N2CCN(C(=O)[C@H](Cc3cc4ccccc4[nH]3)n3cc([C@@H](N)C(C)CC)nn3)CC2)nc(N2CCN(C(=O)[C@H](Cc3cc4ccccc4[nH]3)n3cc([C@@H](N)Cc4ccc(O)cc4)nn3)CC2)n1 (some centres undefined),-104%
14,CC1CCCN(Cc2c(O)ccc3c(=O)c(-c4nc5ccccc5s4)c(N)oc23)C1 (centres undefined),3%
15,O=C(Cc1ccc(Cl)cc1)Nc1ccc(N2CCN(C(=O)c3ccco3)CC2)cc1,-61%
16,NC(=O)[C@@H]1CCCNc2c(I)cc([N+](=O)[O-])cc2C(=O)N[C@@H](CCCN=C(N)N)C(=O)N[C@@H](CCCN=C(N)N)C(=O)N1,-77%
17,Cc1cccc(OCC(=O)Nc2ccc(N3CCN(C(=O)c4ccccc4)CC3)cc2)c1,-12%
18,COc1ccc(Cn2c(SCc3ccccc3C)nc3cc(OC)c(OC)cc3c2=N)cc1,52% (active)
19,COc1ccc(NC(=O)N2CCN(c3ccc([N+](=O)[O-])cc3)CC2)cc1OC,-40%
20,CCC(CN(C)C)Oc1cc(NCc2ccccc2)c2ncn(C(C)C)c2c1 (centres undefined),-65%
21,CN(C)c1ccc(C(CNC(=O)c2ccccc2F)c2c[nH]c3ccccc23)cc1 (centres undefined),-10%
22,CC(C)(C)Nc1nc(-c2ccccn2)nc2ccccc12,-31%
23,Cc1ccc(C2=CC(c3ccc(N(C)C)cc3)n3nnnc3N2)cc1 (centres undefined),-77%
24,Cn1c(NC(=O)C[n+]2cc(-c3ccc(Cl)c(Cl)c3)n3c2CCC3)cc(=O)n(C)c1=O,-80%
